Source: PubChem BioAssay
A number with no mark means an inactive call. For some of these results: Measured potencies and affinities stand elsewhere. Calls of active or inactive are those of the source. Unless noted, how the calls were made is not given here.

Experiments:
[1] = antimalarial activity against Dd2 strain (AID 2302;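 active means growth inhibition above 50% at the single 2 µM test dose, taken to imply half-maximal potency below 2 µM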;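 further: 0% = DMSO untreated growth and 100% = chloroquine plus artemisinin killed control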); conditions: P. falciparum Dd2 in RBCs, LDH growth readout, 72 h; at 2 µM; stronger effect = higher value
[2] = human hepatoma cell viability loss – ATP luminescence, cytotoxicity control for P. falciparum antimalarial project, primary screen (AID 2303;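 active means inhibition above 50%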;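 further: 0% = DMSO wells and 100% = digitonin-killed cells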); conditions: HepG2 viability, 24-48 h, at 10 µM, stronger effect = higher value
[3] = biological target: L-lactate dehydrogenase (Plasmodium falciparum (isolate CDC / Honduras)) (UniProt Q27743); assay: PfLDH activity inhibition – cell lysate, 3D7 strain, counter-screen for P. falciparum growth inhibition project (AID 2304);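 further: 0% = vehicle and 100% = reference inhibitor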; conditions: P. falciparum 3D7 crude extract, LDH APAD/NBT absorbance; at 2 µM; stronger effect = higher value
Chain of L-lactate dehydrogenase (Plasmodium falciparum (isolate CDC / Honduras)) (Q27743 whole entry, looked up): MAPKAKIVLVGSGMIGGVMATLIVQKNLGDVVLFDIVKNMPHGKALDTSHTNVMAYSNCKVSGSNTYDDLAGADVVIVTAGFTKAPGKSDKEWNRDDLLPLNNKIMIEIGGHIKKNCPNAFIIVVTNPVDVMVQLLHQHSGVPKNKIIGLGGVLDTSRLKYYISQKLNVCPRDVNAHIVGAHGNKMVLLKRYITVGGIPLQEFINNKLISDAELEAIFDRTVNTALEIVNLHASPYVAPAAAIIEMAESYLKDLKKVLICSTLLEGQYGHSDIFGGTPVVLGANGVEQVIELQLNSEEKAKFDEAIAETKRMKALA

[4] = inhibition of 3D7 malaria parasite growth – strain 3D7 (AID 2306);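 further: 0% = DMSO wells and 100% = chloroquine plus artemisinin control wells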; conditions: P. falciparum 3D7 erythrocytic growth, LDH absorbance, 72 h; at 2 µM; stronger effect = higher value
[5] = biological target: Calcium-dependent protein kinase 1 (Plasmodium falciparum (isolate 3D7)) (UniProt P62344); assay: PfCDPK1 kinase inhibitors, biochemical, TCAMS library (AID 1159585; cut-off not given, nearly all actives have IC50 up to about 0.98 µM;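 further: inhibitors leave more ATP so luminescence rises with inhibition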); conditions: recombinant PfCDPK1, Kinase-Glo ATP depletion luminescence
Chain of Calcium-dependent protein kinase 1 (Plasmodium falciparum (isolate 3D7)) (P62344 whole entry, looked up): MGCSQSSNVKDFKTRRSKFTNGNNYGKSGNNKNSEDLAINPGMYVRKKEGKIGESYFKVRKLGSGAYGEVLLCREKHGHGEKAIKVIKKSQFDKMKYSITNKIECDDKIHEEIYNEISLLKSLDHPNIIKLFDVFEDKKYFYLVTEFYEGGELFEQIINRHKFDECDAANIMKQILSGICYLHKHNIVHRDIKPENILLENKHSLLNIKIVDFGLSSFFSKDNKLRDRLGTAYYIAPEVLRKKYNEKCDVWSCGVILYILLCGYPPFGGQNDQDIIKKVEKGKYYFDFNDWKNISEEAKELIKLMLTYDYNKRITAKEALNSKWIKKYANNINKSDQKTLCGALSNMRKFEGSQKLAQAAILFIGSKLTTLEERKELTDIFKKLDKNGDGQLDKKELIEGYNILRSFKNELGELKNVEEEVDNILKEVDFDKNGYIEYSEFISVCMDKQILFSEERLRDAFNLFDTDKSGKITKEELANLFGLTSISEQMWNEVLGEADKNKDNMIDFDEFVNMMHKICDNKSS

[6] = biological target: Plasmodium falciparum protein kinase 6 (PK6, PF3D7_1337100) (UniProt Q8IDW1); assay: PfPK6 kinase inhibitors, biochemical, TCAMS library (AID 1159586); conditions: recombinant PfPK6, Kinase-Glo ATP depletion luminescence
Chain of Plasmodium falciparum protein kinase 6 (PK6, PF3D7_1337100) (Q8IDW1 1-305): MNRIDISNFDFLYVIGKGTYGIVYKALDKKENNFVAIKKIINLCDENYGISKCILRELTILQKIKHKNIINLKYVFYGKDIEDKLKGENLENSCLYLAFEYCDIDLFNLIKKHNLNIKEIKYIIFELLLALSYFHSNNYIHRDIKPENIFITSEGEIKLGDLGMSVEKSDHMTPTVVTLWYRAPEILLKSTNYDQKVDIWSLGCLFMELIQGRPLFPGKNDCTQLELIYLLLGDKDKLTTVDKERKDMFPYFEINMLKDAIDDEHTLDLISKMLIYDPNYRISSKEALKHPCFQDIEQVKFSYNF

[7] = biological target: Protein kinase 7 (PK7), Plasmodium falciparum 3D7 (PF3D7_0213400) (UniProt Q7YTF7); assay: inhibition of Plasmodium PK7 catalytic activity – biochemical, TCAMS antimalarial set, Kinase-Glo luminescence (AID 1159587); conditions: recombinant PfPK7, Kinase-Glo ATP depletion luminescence
Chain of Protein kinase 7 (PK7), Plasmodium falciparum 3D7 (PF3D7_0213400) (Q7YTF7 1-343): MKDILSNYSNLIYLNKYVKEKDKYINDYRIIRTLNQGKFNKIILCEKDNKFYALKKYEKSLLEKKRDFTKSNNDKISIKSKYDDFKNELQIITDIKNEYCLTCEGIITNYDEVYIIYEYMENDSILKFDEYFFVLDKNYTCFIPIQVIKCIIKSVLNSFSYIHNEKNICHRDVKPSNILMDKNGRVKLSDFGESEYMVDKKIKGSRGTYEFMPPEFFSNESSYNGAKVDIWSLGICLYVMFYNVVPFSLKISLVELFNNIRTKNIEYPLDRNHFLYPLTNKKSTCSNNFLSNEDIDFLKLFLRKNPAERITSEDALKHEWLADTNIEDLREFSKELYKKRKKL

[8] = biological target: Calcium-dependent protein kinase 4 (Plasmodium falciparum (isolate 3D7)) (UniProt Q8IBS5); assay: PfCDPK4 kinase inhibitors, biochemical, TCAMS library (AID 1159588; cut-off not given, nearly all actives have IC50 up to about 0.91 µM); conditions: recombinant PfCDPK4, Kinase-Glo ATP depletion luminescence
Chain of Calcium-dependent protein kinase 4 (Plasmodium falciparum (isolate 3D7)) (Q8IBS5 whole entry, looked up): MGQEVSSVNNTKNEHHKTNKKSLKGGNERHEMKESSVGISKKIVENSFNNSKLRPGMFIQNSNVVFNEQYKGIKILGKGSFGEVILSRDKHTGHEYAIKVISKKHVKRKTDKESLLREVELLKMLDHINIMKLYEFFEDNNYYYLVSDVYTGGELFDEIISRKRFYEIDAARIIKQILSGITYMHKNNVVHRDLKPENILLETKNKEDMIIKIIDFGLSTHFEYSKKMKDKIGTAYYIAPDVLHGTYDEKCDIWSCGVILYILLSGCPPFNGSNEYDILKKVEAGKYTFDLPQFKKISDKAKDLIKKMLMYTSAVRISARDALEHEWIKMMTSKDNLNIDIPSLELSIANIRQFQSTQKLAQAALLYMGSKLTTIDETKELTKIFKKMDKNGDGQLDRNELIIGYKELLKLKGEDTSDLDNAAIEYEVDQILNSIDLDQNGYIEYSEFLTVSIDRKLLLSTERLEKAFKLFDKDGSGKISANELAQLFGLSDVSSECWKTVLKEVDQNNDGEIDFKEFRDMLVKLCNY

Row | SMILES | growth inhibition [1] | inhibition [2] [%] | inhibition [3] [%] | growth inhibition [4] | outcome [5] | outcome [6] | outcome [7] | outcome [8]
1 | CCCCCCc1ncc(-c2cc3cc(O)c(-c4ccccc4)cc3oc2=O)s1 | 63% (active) | 4 | -8 | 90% (active) | inactive | inactive | inactive | inactive
2 | Cc1cc2c(NC(=O)NC3CCN(CCc4cccc(Cl)c4)CC3)cccc2cn1 | 27% | 12 | -5 | 100% (active) | inactive | inactive | inactive | inactive
3 | CC(C)C[C@@H]1C(=O)N[C@H](C2Cc3ccccc3C2)C(=O)N1[C@@H](C(=O)O)c1ccc(F)cc1F | -2% | 10 | -1 | 98% (active) | inactive | inactive | inactive | inactive
4 | CC(C)(C)OC(=O)c1c(NC(=O)/C=C/c2ccc(O)c(O)c2)sc2c1CCCC2 | 77% (active) | 4 | 2 | 97% (active) | inactive | inactive | inactive | inactive
5 | CC(NC(=O)c1cc(-c2ccccc2)nc2c1cnn2C(C)C)C1CC1 (stereo not given) | 88% (active) | 35 | -2 | 101% (active) | inactive | inactive | inactive | inactive
6 | Nc1ncc(-c2ccc(F)cc2)cc1-c1nc2ccc(Cl)cc2[nH]1 | 44% | 45 | 0 | 99% (active) | inactive | inactive | inactive | inactive
7 | COc1ccc2nccc(NC(=O)N3CCC(NCc4cc5ccccc5[nH]4)CC3)c2n1 | 29% | 27 | -5 | 85% (active) | inactive | inactive | inactive | inactive
8 | CN1CCCC(OC(=O)c2ccccc2)C1 (stereo not given) | -2% | 4 | -5 | 100% (active) | inactive | inactive | inactive | inactive
9 | O=S(=O)(NCCN1CCCC1)c1ccc(-c2ccc(CNCc3ccccc3)cc2)cc1 | 28% | 47 | 5 | 99% (active) | inactive | inactive | inactive | inactive
10 | CC1(C)C(=O)Nc2ccccc2N1C(=O)CN1CCN(c2ccccc2O)CC1 | 72% (active) | 7 | 0 | 92% (active) | inactive | inactive | inactive | inactive
11 | CC(C)COc1ccc(Cl)cc1Cc1ccc(-c2nc3ccc(F)cc3[nH]2)o1 | 49% | 35 | 6 | 97% (active) | inactive | inactive | inactive | inactive
12 | COc1ccccc1-c1ccc(C(=O)NCC2CCCN(Cc3cccc(C(F)(F)F)c3)C2)s1 (stereo not given) | 37% | 18 | 3 | 81% (active) | inactive | inactive | inactive | inactive
13 | CCOC(=O)C(=O)N1c2ccc(OCC)cc2-c2c(ssc2=S)C1(C)C | 100% (active) | 5 | -4 | 99% (active) | inactive | inactive | inactive | inactive
14 | O=C(NCCCCN1CCC(O)(c2ccc3c(c2)OCO3)CC1)c1ccc(NC(=O)c2ccc(Cl)cc2)cc1 | 6% | 15 | -1 | 86% (active) | inactive | inactive | inactive | inactive
15 | COc1cccc(C(=O)NCc2cccs2)c1OCc1ccccc1 | -1% | -12 | 5 | 96% (active) | inactive | inactive | inactive | inactive
16 | Cc1[nH]c(C)c(-c2ccc(Oc3ccc(O)cc3)cc2)c(=O)c1Cl | 87% (active) | -2 | -3 | 91% (active) | inactive | inactive | inactive | inactive
17 | Cc1ccc(C)c(NC(=O)CC2C(=O)N(c3ccccc3)C(=S)N2Cc2ccco2)c1 (stereo not given) | 99% (active) | 9 | -1 | 101% (active) | inactive | inactive | inactive | inactive
18 | O=[N+]([O-])c1cccc(CNCC2CCN(Cc3ccc(O)cc3)CC2)c1 | 5% | 8 | 1 | 98% (active) | inactive | inactive | inactive | inactive
19 | Cn1c(-c2ccccc2)cc2c3c(=O)cc(C(F)(F)F)[nH]c3ccc21 | 49% | 21 | -1 | 95% (active) | inactive | inactive | inactive | inactive
20 | CCCCCCN1CCCN(Cc2ccc(C(=O)Nc3cccc(CC)c3)cc2)CC1 | 54% (active) | 31 | -3 | 85% (active) | inactive | inactive | inactive | inactive
